About 83,000 compounds went through this panel and 20% of them were active in at least one assay; those are over-represented in the sample as a whole.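 Step 1: grow cells in 96-well plates. Step 2: add test compound at a single concentration. Step 3: incubate 48 h. Step 4: record percent growth.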 Activity calls are given as the source filed them. Rule for the calls: active = growth percent below 10; inactive = the rest.
Assays:
Assay in all cases: NCI-60 one-dose screen, 48 h (100 = growth as untreated, 0 = no growth, -100 = all killed)
Conditions in all cases: 10 µM unless noted
[1] = tested on: SK-MEL-2 melanoma
[2] = tested on: SN12C renal
[3] = tested on: UO-31 renal
[4] = tested on: TK-10 renal
[5] = tested on: ACHN renal
[6] = tested on: CAKI-1 renal
[7] = tested on: A498 renal
[8] = tested on: CCRF-CEM leukemia
[9] = tested on: MOLT-4 leukemia
[10] = tested on: RPMI-8226 leukemia
[11] = tested on: OVCAR-8 ovarian
[12] = tested on: OVCAR-5 ovarian
[13] = tested on: OVCAR-4 ovarian
[14] = tested on: SK-OV-3 ovarian
[15] = tested on: IGROV1 ovarian
[16] = tested on: OVCAR-3 ovarian
[17] = tested on: HS 578T breast
[18] = tested on: NCI/ADR-RES ovarian
[19] = tested on: SR leukemia
[20] = tested on: EKVX NSCLC

Measured: growth

C=C(C)[C@@H]1CC[C@]2(C)[C@H](CC=C3[C@@H]4CC(C)(C)CC[C@]4(C(N)=O)CC[C@]32C)[C@@]1(C)CCC#N
active: [1] -0.287% | [2] -48.1% | [7] 7.55% | [10] 6.44%
inactive: [3] 17.6% | [4] 12.7% | [5] 20.8% | [6] 18.4% | [8] 39.8% | [9] 24.1% | [11] 26.5% | [12] 47% | [13] 20% | [14] 48.1% | [15] 53.1% | [16] 23.5% | [17] 51% | [18] 35%

C=C1C(=O)O[C@H]2[C@H]1CC/C(COC(=O)C(=O)c1c[nH]c3ccccc13)=C\CC[C@@]1(C)O[C@@H]21
inactive: [13] 17.9% | [14] 85.1% | [17] 10.7% | [18] 17.9%
active: [1] -57.5% | [2] -46.7% | [3] -93.3% | [4] -32.3% | [5] -36% | [6] -33.8% | [7] -17.9% | [9] -24.6% | [19] 1.82% | [10] -29.8% | [11] -6.78% | [12] -5.59% | [15] -69.8% | [16] -82.2%

Cc1ccc(Cl)c(NS(=O)(=O)c2ccc(-c3cnc(C4CC4)o3)cc2)c1
active: [7] -5.72% | [16] -1.26%
inactive: [1] 56.9% | [2] 60.7% | [3] 44.3% | [4] 68.5% | [5] 36% | [6] 36.6% | [8] 14.1% | [19] 15.7% | [10] 18.8% | [11] 28.1% | [12] 26.4% | [13] 48.3% | [14] 44.5% | [15] 27% | [17] 13.5% | [18] 19.5%

COC1=CC(=O)C[C@@H](C)[C@]12Oc1c(Cl)c(OC)cc(OC)c1C2=O
inactive: [1] 82.7% | [2] 96.5% | [3] 82.7% | [4] 96.3% | [5] 99.9% | [6] 82.1% | [7] 114% | [8] 93.9% | [11] 96.9% | [14] 99.2% | [15] 89.2% | [16] 99.8% | [17] 91.5% | [18] 75.5%

O=c1c2c3c(sc2n2c(-c4cc(-c5ccccc5)nn4-c4ccccc4)nnc2n1Cc1ccccc1)CCCC3
inactive: [1] 102% | [2] 98% | [3] 36.7% | [4] 126% | [5] 106% | [6] 20.9% | [7] 141% | [9] 19.1% | [19] 13.2% | [10] 14.2% | [11] 49.5% | [12] 113% | [13] 83.2% | [14] 133% | [16] 101% | [17] 356% | [18] 80.4%

CNC(=O)c1cc(Oc2cccc3nc(Nc4ccc(F)c(Cl)c4)ccc23)ccn1
inactive: [1] 90.8% | [2] 60.4% | [3] 68.7% | [4] 52.9% | [5] 75.3% | [6] 97% | [7] 60.4% | [8] 60.3% | [10] 54.1% | [11] 44.8% | [12] 91.9% | [13] 40.1% | [14] 70.1% | [15] 44.5% | [16] 64.6% | [17] 70% | [18] 57.4%

Cc1c(C)c2c(c(C)c1OCC(=O)O)CC[C@@](C)(CCC[C@@H](C)CCC[C@@H](C)CCCC(C)C)O2
active: [1] -26.6% [50 µM] | [2] -32.3% [50 µM] | [5] -31.9% [50 µM] | [6] 7.85% [50 µM] | [7] -37.5% [50 µM] | [9] -1.22% [50 µM] | [19] 0.521% [50 µM] | [10] -39.4% [50 µM] | [11] -9.97% [50 µM] | [15] 1.82% [50 µM] | [16] -67.3% [50 µM] | [18] -28.2% [50 µM]
inactive: [3] 32.6% [50 µM] | [12] 25.5% [50 µM] | [13] 45.9% [50 µM] | [14] 53.3% [50 µM] | [17] 23% [50 µM]

O=C1/C(=C2/C=Nc3ccccc32)N(O)c2ccccc21
inactive: [1] 90.4% | [2] 74.8% | [3] 57.7% | [4] 129% | [5] 68.7% | [6] 57.8% | [7] 55.4% | [8] 46.2% | [9] 48.4% | [10] 38.9% | [11] 62.1% | [12] 78.2% | [13] 50% | [14] 98.8% | [15] 48.1% | [16] 34.8% | [17] 87.7% | [18] 55.2%

CCCCCCCCCOc1c(OC)cc(C2CC(=O)Nc3c2c(C)nn3-c2nc3ccccc3[nH]2)cc1OC (stereo not given)
inactive: [8] 19.1% | [9] 11.2% | [10] 10.1%
active: [1] -40.4% | [2] -33.3% | [3] -95.5% | [4] 4.51% | [5] -24.6% | [6] -73.2% | [7] -35.3% | [11] -1.61% | [12] -68.7% | [13] 1.92% | [14] -62.7% | [15] -51.1% | [16] -63.3% | [17] -23% | [18] -1.8%

COc1ccc2c(c1)O/C(=C\c1cccc(OCC(=O)Nc3nc4ccccc4s3)c1)C2=O
active: [6] -88.3% | [8] -61.4% | [11] 5.46% | [18] -60.1%
inactive: [1] 91.8% | [20] 100% | [2] 43.7% | [5] 98.2% | [7] 110% | [9] 18.4% | [10] 53.4% | [12] 95.7% | [13] 81.7% | [14] 99.1% | [16] 88.6% | [17] 93.8%

COc1ccc(S(=O)(=O)NCCNc2nccc(-c3c(-c4cccc(F)c4)nc4sccn34)n2)cc1
inactive: [1] 58.1% | [2] 30.7% | [4] 55.8% | [5] 15.8% | [6] 28.2% | [7] 43.1% | [8] 32.3% | [9] 33.9% | [10] 27.8% | [11] 36.6% | [12] 62.9% | [13] 38.9% | [14] 54.3% | [15] 14.8% | [16] 49.1% | [17] 31.4% | [18] 30.3%

Cc1cccc(Cc2cnc(NC(=O)c3ccc4nnsc4c3)s2)c1
inactive: [1] 82.7% | [2] 92.9% | [4] 80.9% | [5] 70.3% | [6] 60.2% | [7] 106% | [9] 90.2% | [19] 95.2% | [10] 76.4% | [11] 96.5% | [12] 84.4% | [13] 98.3% | [14] 91.8% | [15] 97.9% | [16] 104% | [17] 109% | [18] 90%

C[C@]12CC[C@@H]3c4cc(OC(F)F)c(O)cc4CC[C@H]3[C@@H]1CC[C@@H]2OS(N)(=O)=O
inactive: [1] 42.1% | [2] 44.2% | [3] 38.2% | [4] 93.2% | [5] 50.7% | [6] 34.5% | [8] 16.6% | [9] 25.3% | [10] 26.6% | [11] 39.3% | [12] 57.5% | [13] 67.7% | [14] 39.7% | [15] 37.1% | [17] 32.5% | [18] 12.5%
active: [7] -7.08% | [16] -0.18%

N=C1CCC(=N)c2c1c(O)c1ccccc1c2O
inactive: [1] 117% | [2] 105% | [3] 101% | [4] 127% | [5] 87% | [6] 56% | [7] 100% | [8] 98.4% | [9] 81.1% | [10] 80.2% | [11] 109% | [12] 124% | [13] 95.2% | [14] 84.7% | [15] 80.1% | [16] 73.1% | [17] 82.8% | [18] 119%

Cc1c(Cl)cc(-n2c(=O)c3ccccc3c3ccccc3c2=O)cc1Cl
inactive: [1] 98.3% | [2] 85.2% | [3] 65.3% | [4] 111% | [5] 101% | [6] 80.9% | [7] 141% | [8] 97.9% | [9] 95.5% | [10] 91.8% | [11] 105% | [12] 101% | [13] 104% | [14] 98.4% | [15] 86.7% | [16] 127% | [17] 99.3% | [18] 102%

COc1ccc(NC(=O)CSc2nnc(-c3cc(-c4ccccc4)nc4ccccc34)n2-c2ccccc2)cc1
inactive: [1] 102% | [2] 88.9% | [3] 67% | [4] 117% | [5] 94.6% | [6] 80% | [7] 74.3% | [8] 86.9% | [9] 80.2% | [10] 90.1% | [11] 90.4% | [12] 99.2% | [13] 90.3% | [14] 102% | [15] 92.5% | [16] 103% | [17] 94.7% | [18] 91.8%

CC(=O)c1nc(Nc2ccc(C)cc2)sc1C
inactive: [1] 102% | [2] 102% | [3] 81.6% | [4] 120% | [6] 87.9% | [7] 66.2% | [8] 95.6% | [9] 96.1% | [10] 96.2% | [11] 95% | [12] 97% | [13] 110% | [14] 97.8% | [15] 86.9% | [16] 97.5% | [17] 90.1% | [18] 99.4%

CCCCCCCCCCCCCCCCCC1=NCCN1CCOC1=C(Cl)C(=O)c2ccccc2C1=O
inactive: [20] 86.7% | [2] 78.9% | [3] 42.6% | [4] 78.9% | [5] 30.2% | [7] 99.7% | [8] 57% | [9] 71.7% | [10] 33.1% | [11] 75% | [12] 115% | [14] 99.9% | [15] 67% | [16] 23.4% | [17] 90.1% | [18] 81.7%
active: [6] 8.77% | [13] -5.67%

COc1ccc(CN2C(=O)C(Cl)=C(Nc3cccc(C(F)(F)F)c3)C2=O)cc1
inactive: [1] 81.7% | [2] 72.8% | [3] 28.5% | [4] 88.2% | [5] 52.5% | [6] 37.4% | [7] 57.6% | [9] 11.9% | [10] 42.6% | [11] 42.5% | [12] 55.1% | [13] 47.6% | [14] 75.8% | [15] 36.1% | [16] 62% | [17] 57% | [18] 38.9%
active: [19] 9.34%

From PubChem BioAssay (NCI)
